The assay addresses furin, P09958. Nature of the assay: furin cleavage Z-score vs untreated control; higher = more cleavage, active = 3.5 or more, inactive = 1 or less, 8 variable residues between constant flanks. How it is done: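 Multiplexed peptide-cDNA fusion cleavage assay. 8-mer variable peptides flanked by constant Cys-Ala (N-term) and Ala-Gly-Asn-Ala-Ser-Ala-Ser-Ala (C-term) and conjugated to a cDNA oligonucleotide were bead-immobilised via the N-terminus. They were treated with purified furin at a 1:10 enzyme:substrate ratio in 50 mM HEPES pH 7.5, 1 mM CaCl2, 100 mM NaCl for 7.5, 15 or 30 min. Released cDNA was counted by next-generation sequencing, and log counts versus no-furin controls were lowess-adjusted and converted to robust Z-scores.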

The list shows a part of the results. How many sequences the whole screen found active is unknown.

Sequence of furin, P09958 (P09958 whole entry, the tested form may be a part): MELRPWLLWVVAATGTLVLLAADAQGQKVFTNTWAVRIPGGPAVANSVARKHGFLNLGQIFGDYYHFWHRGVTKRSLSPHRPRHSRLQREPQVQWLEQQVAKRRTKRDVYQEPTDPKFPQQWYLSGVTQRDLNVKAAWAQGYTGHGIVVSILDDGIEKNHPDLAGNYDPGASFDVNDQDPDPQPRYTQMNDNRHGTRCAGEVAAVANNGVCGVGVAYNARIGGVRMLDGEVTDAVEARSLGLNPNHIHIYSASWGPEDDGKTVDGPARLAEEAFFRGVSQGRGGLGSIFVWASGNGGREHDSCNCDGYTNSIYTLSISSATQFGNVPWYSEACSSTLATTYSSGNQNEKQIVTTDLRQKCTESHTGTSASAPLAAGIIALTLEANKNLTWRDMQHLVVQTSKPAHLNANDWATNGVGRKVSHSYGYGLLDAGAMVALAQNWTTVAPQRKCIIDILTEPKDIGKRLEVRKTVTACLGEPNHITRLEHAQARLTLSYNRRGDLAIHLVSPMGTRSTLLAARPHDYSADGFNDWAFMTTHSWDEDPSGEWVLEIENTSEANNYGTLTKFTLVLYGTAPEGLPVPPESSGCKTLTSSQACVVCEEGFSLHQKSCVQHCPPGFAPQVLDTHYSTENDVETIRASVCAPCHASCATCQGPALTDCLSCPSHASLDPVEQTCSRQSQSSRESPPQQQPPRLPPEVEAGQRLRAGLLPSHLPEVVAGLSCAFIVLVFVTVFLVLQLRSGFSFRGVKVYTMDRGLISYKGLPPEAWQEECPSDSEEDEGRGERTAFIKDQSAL

B1: HC152 (peptide)
chain: CAEVVTDTWVAGNASASA
Regarding B1, the “furin cleavage Z-score” value is -0.985 (inactive) (7.5 min), 0.416 (inactive) (15 min) and -1.25 (inactive) (30 min).

B2: HC69 (peptide)
chain: CATTPCHGSWAGNASASA
As for B2, the “furin cleavage Z-score” value is, setting by setting: (7.5 min) 1.47; (15 min) 0.142 (inactive); (30 min) 1.5.

B3: FS-660 (peptide)
chain: CAGTWRPRRSAGNASASA
Take B3: the “furin cleavage Z-score” value by setting is: (7.5 min) 10.9 (active); (15 min) 11.6 (active); (30 min) 7.85 (active).

B4: FS-952 (peptide)
chain: CARLVRPRRSAGNASASA
On to B4, for which the “furin cleavage Z-score” value was 13.4 (active) (7.5 min), 14.2 (active) (15 min) and 10.3 (active) (30 min).

B5: HC2403 (peptide)
chain: CAEVPCHRPAAGNASASA
As to B5, the “furin cleavage Z-score” value is, setting by setting: (7.5 min) -1.55 (inactive); (15 min) 0.357 (inactive); (30 min) -0.33 (inactive).

B6: HC2348 (peptide)
chain: CAEVWCHRPSAGNASASA
B6: the “furin cleavage Z-score” value is 0.218 (inactive) (7.5 min), 0.0316 (inactive) (15 min) and 0.64 (inactive) (30 min).

B7: HC966 (peptide)
chain: CALIRLKPTLAGNASASA
With B7, the “furin cleavage Z-score” value reads like this: (7.5 min) -1.19 (inactive); (15 min) -1.25 (inactive); (30 min) 0.404 (inactive).

B8: HC1467 (peptide)
chain: CAFQYSPGQRAGNASASA
Take B8: the “furin cleavage Z-score” value by setting is: (7.5 min) -0.221 (inactive); (15 min) -0.464 (inactive); (30 min) -2.47 (inactive).

B9: FS-1440 (peptide)
chain: CAYRYRRRRSAGNASASA
As for B9, the “furin cleavage Z-score” value reads like this: (7.5 min) 4.89 (active); (15 min) 5.22 (active); (30 min) 3.7 (active).

B10: FS-1655 (peptide)
chain: CARYQRRSRSAGNASASA
As for B10, the “furin cleavage Z-score” value was 7.45 (active) (7.5 min), 7.54 (active) (15 min) and 8.29 (active) (30 min).

B11: HC1480 (peptide)
chain: CAYDTRCFDSAGNASASA
For the sequence B11, the “furin cleavage Z-score” value reads like this: (7.5 min) -1.56 (inactive); (15 min) 0.436 (inactive); (30 min) 0.927 (inactive).

B12: FS-1296 (peptide)
chain: CAYRRRRSRSAGNASASA
As for B12, the “furin cleavage Z-score” value is, setting by setting: (7.5 min) 7.22 (active); (15 min) 8.22 (active); (30 min) 6.95 (active).

B13: FS-393 (peptide)
chain: CAYRKRQCRSAGNASASA
For the sequence B13, the “furin cleavage Z-score” value (7.5 min) was 5.64 (active), the “furin cleavage Z-score” value (15 min) is 5.62 (active) and the “furin cleavage Z-score” value (30 min) was determined as 3.16.

B14: FS-111 (peptide)
chain: CAYRRRPPRSAGNASASA
Turning to B14, the “furin cleavage Z-score” value is 1.85 (7.5 min), 1.04 (15 min) and 0.965 (inactive) (30 min).

B15: HC45 (peptide)
chain: CATTPISGSWAGNASASA
Take B15: the “furin cleavage Z-score” value (7.5 min) is -0.899 (inactive), the “furin cleavage Z-score” value (15 min) was -0.739 (inactive) and the “furin cleavage Z-score” value (30 min) is -0.823 (inactive).

B16: HC2485 (peptide)
chain: CASLPCSAHLAGNASASA
With B16, the “furin cleavage Z-score” value runs as follows: (7.5 min) -0.663 (inactive); (15 min) 0.376 (inactive); (30 min) 0.512 (inactive).

B17: HC1693 (peptide)
chain: CAMRECSQHLAGNASASA
As for B17, the “furin cleavage Z-score” value is, setting by setting: (7.5 min) -1.86 (inactive); (15 min) 1.41; (30 min) 0.442 (inactive).

B18: HC2277 (peptide)
chain: CASLEVVTSTAGNASASA
Regarding B18, the “furin cleavage Z-score” value (7.5 min) was -0.584 (inactive), the “furin cleavage Z-score” value (15 min) was -0.0293 (inactive) and the “furin cleavage Z-score” value (30 min) was 0.688 (inactive).

B19: FS-1875 (peptide)
chain: CAYIPRILGPAGNASASA
As for B19, the “furin cleavage Z-score” value was -0.849 (inactive) (7.5 min), -0.994 (inactive) (15 min) and -2.27 (inactive) (30 min).

B20: HC2237 (peptide)
chain: CAEVVTSTSVAGNASASA
On to B20, for which the “furin cleavage Z-score” value is 0.559 (inactive) (7.5 min), -1.07 (inactive) (15 min) and -1.09 (inactive) (30 min).

B21: FS-1611 (peptide)
chain: CARYIRSERSAGNASASA
For B21, the “furin cleavage Z-score” value was 6.49 (active) (7.5 min), 8.32 (active) (15 min) and 8.42 (active) (30 min).

B22: HC185 (peptide)
chain: CATRKTSERSAGNASASA
With B22, the “furin cleavage Z-score” value was 0.0798 (inactive) (7.5 min), 1.75 (15 min) and 1.32 (30 min).

B23: HC1865 (peptide)
chain: CATTLCSGSWAGNASASA
With B23, the “furin cleavage Z-score” value is -0.162 (inactive) (7.5 min), -0.533 (inactive) (15 min) and 0.486 (inactive) (30 min).

B24: HC66 (peptide)
chain: CATTPCFGSWAGNASASA
As for B24, the “furin cleavage Z-score” value is 0.204 (inactive) (7.5 min), 0.119 (inactive) (15 min) and -0.471 (inactive) (30 min).

B25: FS-2493 (peptide)
chain: CARKRRAPHGAGNASASA
Regarding B25, the “furin cleavage Z-score” value is 4.63 (active) (7.5 min), 5.64 (active) (15 min) and 5.6 (active) (30 min).

B26: FS-2698 (peptide)
chain: CARKRRAPLAAGNASASA
B26: the “furin cleavage Z-score” value is 6.06 (active) (7.5 min), 7.82 (active) (15 min) and 7.26 (active) (30 min).

B27: FS-2738 (peptide)
chain: CARPFRQVLAAGNASASA
Take B27: the “furin cleavage Z-score” value is, setting by setting: (7.5 min) -0.792 (inactive); (15 min) 0.095 (inactive); (30 min) -0.451 (inactive).

B28: FS-2973 (peptide)
chain: CARKRRKGKAAGNASASA
On to B28, for which the “furin cleavage Z-score” value by setting is: (7.5 min) -1.27 (inactive); (15 min) 1.85; (30 min) 0.732 (inactive).

B29: FS-2974 (peptide)
chain: CARKRRRQHGAGNASASA
As for B29, the “furin cleavage Z-score” value reads like this: (7.5 min) -0.939 (inactive); (15 min) -0.0293 (inactive); (30 min) 0.389 (inactive).

B30: HC844 (peptide)
chain: CALSTTGEIPAGNASASA
Consider B30, for which the “furin cleavage Z-score” value was 0.383 (inactive) (7.5 min), -0.16 (inactive) (15 min) and 0.771 (inactive) (30 min).

B31: FS-2067 (peptide)
chain: CARRKRAGGGAGNASASA
With B31, the “furin cleavage Z-score” value (7.5 min) is 4.24 (active), the “furin cleavage Z-score” value (15 min) was 4.92 (active) and the “furin cleavage Z-score” value (30 min) was 5.33 (active).

B32: FS-2402 (peptide)
chain: CARRKRKSQRAGNASASA
Turning to B32, the “furin cleavage Z-score” value by setting is: (7.5 min) 1.07; (15 min) 2.8; (30 min) 3.58 (active).

B33: FS-2457 (peptide)
chain: CARSCRILHKAGNASASA
On to B33, for which the “furin cleavage Z-score” value runs as follows: (7.5 min) 0.718 (inactive); (15 min) 0.25 (inactive); (30 min) 0.502 (inactive).

B34: FS-2516 (peptide)
chain: CARRKRRQTGAGNASASA
As to B34, the “furin cleavage Z-score” value is 8.82 (active) (7.5 min), 9.35 (active) (15 min) and 7.88 (active) (30 min).

B35: FS-1918 (peptide)
chain: CARRKRFPGKAGNASASA
As to B35, the “furin cleavage Z-score” value is, setting by setting: (7.5 min) 0.56 (inactive); (15 min) 2.63; (30 min) 3.28.

B36: FS-1969 (peptide)
chain: CARRKRRHHKAGNASASA
For B36, the “furin cleavage Z-score” value reads like this: (7.5 min) 1.16; (15 min) 4.53 (active); (30 min) 5.66 (active).

B37: FS-3054 (peptide)
chain: CARRKRLRHRAGNASASA
As for B37, the “furin cleavage Z-score” value by setting is: (7.5 min) -0.105 (inactive); (15 min) -0.397 (inactive); (30 min) -1.97 (inactive).

B38: FS-2228 (peptide)
chain: CARRKRIVGGAGNASASA
B38: the “furin cleavage Z-score” value by setting is: (7.5 min) 0.169 (inactive); (15 min) 1.22; (30 min) 2.08.

B39: HC2275 (peptide)
chain: CAHLEVVTSTAGNASASA
Turning to B39, the “furin cleavage Z-score” value runs as follows: (7.5 min) -0.0236 (inactive); (15 min) -0.0472 (inactive); (30 min) -0.103 (inactive).

B40: HC2470 (peptide)
chain: CAVTPCSAHLAGNASASA
In the case of B40, the “furin cleavage Z-score” value reads like this: (7.5 min) -2.91 (inactive); (15 min) -0.94 (inactive); (30 min) -1.39 (inactive).

B41: HC683 (peptide)
chain: CATSLTGRDKAGNASASA
Consider B41, for which the “furin cleavage Z-score” value is 0.711 (inactive) (7.5 min), 0.726 (inactive) (15 min) and 0.633 (inactive) (30 min).

B42: HC1950 (peptide)
chain: CAVCTTPCSGAGNASASA
Consider B42, for which the “furin cleavage Z-score” value runs as follows: (7.5 min) -1.68 (inactive); (15 min) 1.7; (30 min) 0.388 (inactive).

B43: HC820 (peptide)
chain: CAHSTDATSIAGNASASA
For the sequence B43, the “furin cleavage Z-score” value is 0.202 (inactive) (7.5 min), -1.29 (inactive) (15 min) and 0.297 (inactive) (30 min).

The values are drawn from the supplement of paper PMC3545927.
